An excerpt weighted towards active compounds, which were near 2% of everything screened.
PGE2 EP2 inh: EP2 receptor (human) inhibition | P43116 | C6 glioma cells expressing human EP2, cAMP TR-FRET; cells stimulated with saturating PGE2 | inhibition, % at 25 µM | 260,000 tested, 0.52% active;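 active means percent inhibition above 40 after rounding to a whole number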;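 further: rat C6 glioma host cells with rolipram phosphodiesterase inhibitor present; the protocol text gives 20 µM as final concentration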
EP2 modulator: modulates human prostaglandin E2 receptor EP2 signaling. P43116. EP2-expressing cells, cAMP HTRF FRET, PGE2 co-stimulation. induction, % at 25 µM. 260,000 tested, 0.83% active;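 active means compounds whose cAMP rise, as percent of the full-agonist control response, exceeds 60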;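 further: rat C6 glioma line stably carrying human EP2 under a CMV promoter; the protocol text gives 20 µM as final concentration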
S1P4 agonist: human S1P4 receptor agonism; O95977; S1P4-expressing cell line, agonist reporter assay; activation, % at 4.98 µM; 220,000 tested, 0.35% active; AID 1509; in the data active means activation above about 11%
Target sequence (O95977 whole entry, looked up): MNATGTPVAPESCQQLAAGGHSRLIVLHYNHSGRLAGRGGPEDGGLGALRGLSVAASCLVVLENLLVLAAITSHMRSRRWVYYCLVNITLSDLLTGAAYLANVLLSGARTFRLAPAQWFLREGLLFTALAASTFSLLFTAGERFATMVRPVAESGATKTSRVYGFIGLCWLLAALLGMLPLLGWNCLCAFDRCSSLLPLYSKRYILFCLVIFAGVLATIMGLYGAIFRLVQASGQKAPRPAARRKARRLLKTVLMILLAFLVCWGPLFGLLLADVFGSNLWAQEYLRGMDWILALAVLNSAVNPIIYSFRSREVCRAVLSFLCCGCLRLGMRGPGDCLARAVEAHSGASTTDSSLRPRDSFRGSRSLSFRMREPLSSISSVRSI
S1P3 antag: S1P3 (human) receptor antagonism. Q99500. CHO S1P3 NFAT-BLA reporter, FRET fluorescence, antagonist mode. inhibition, % at 4.98 µM. 170,000 tested, 0.27% active. AID 485;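 active means inhibition above the plate cutoff, the mean inhibition of test wells on that plate plus 3 SD, cut at about 28% in these data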;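 further: cells challenged with S1P at its EC80 of 0.8 µM; blue over green emission ratio from cleaved BLA substrate after 4 h stimulation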
Target sequence (Q99500 whole entry, looked up): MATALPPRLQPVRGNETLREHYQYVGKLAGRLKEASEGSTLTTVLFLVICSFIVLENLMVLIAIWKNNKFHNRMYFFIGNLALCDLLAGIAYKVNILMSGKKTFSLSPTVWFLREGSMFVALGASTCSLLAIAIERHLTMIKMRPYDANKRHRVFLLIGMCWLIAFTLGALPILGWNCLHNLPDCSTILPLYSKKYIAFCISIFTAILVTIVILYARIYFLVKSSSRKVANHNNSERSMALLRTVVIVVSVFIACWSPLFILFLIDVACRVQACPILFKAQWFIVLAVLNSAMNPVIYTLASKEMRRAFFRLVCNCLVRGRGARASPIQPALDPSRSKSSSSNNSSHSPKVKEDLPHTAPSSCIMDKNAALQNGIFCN
S1P4 antagonist: human S1P4 receptor antagonism. S1P4-expressing cells, antagonist mode, reporter read-out. 220,000 tested, 0.26% active. O95977. inhibition, % at 4.98 µM; in the data active means inhibition above about 29%
EP2 cAMP induct: human EP2 receptor cAMP induction, negative in counter-screens; shares compounds with EP2 modulator; C6 glioma EP2 cells, cAMP HTRF induction; plus low (about EC15) PGE2 agonist; calls only at 20 µM (by protocol); 1,300 tested, 47% active;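 active means cAMP induction above 50% in the main assay while under 30% in all four parallel counter assays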;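 further: rat C6 glioma cells stably expressing human EP2 receptor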
Each line names hits and unclear results; the compound was inactive in the other large screens (follow-up assays come after a bar, where shown).

COc1cc2nc(N3CCN(C(=O)C4CCCO4)CC3)nc(N)c2cc1OC (centres undefined)	none | EP2 cAMP induct inactive
Clc1ccc(-c2ccc(/C=N/Nc3cc(N4CCOCC4)nc(N4CCOCC4)n3)o2)cc1	EP2 modulator 107.7 (no result: S1P3 antag) | EP2 cAMP induct active
CNC[C@H](O)c1ccc(O)c(O)c1	EP2 modulator 86.0 | EP2 cAMP induct inactive
COc1ccc(Nc2nc(OC)nc(OC)n2)cc1	none (no result: S1P4 agonist, S1P3 antag, S1P4 antagonist)
CCOc1ccc(NC(=O)c2sc(NC(=O)c3ccco3)c(C(=O)OC)c2C)cc1	none (no result: S1P4 agonist, S1P3 antag, S1P4 antagonist)
COc1ccc(C2(C(F)(F)F)NC(=O)N(C)C(=O)N2C)cc1 (centres undefined)	none (no result: S1P3 antag)
O=C1CCCc2ccccc2N1Cc1c(Cl)cccc1Cl	EP2 modulator 72.0 (no result: S1P3 antag) | EP2 cAMP induct active
CCOCCCNC(=O)c1c[nH]c2cc(OC)c(OC)cc2c1=O	none (no result: S1P4 agonist, S1P3 antag, S1P4 antagonist)
CC(Cc1ccccc1)NC(=O)C1(c2ccccc2)CCOCC1 (centres undefined)	EP2 modulator 69.2 (no result: S1P3 antag) | EP2 cAMP induct inactive
O=C(O)c1nn(CC(=O)N(C2CCCCC2)C2CCCCC2)c(=O)c2ccccc12	EP2 modulator 83.4 | EP2 cAMP induct active
ClC1(Cl)CC1CSc1nnc(-c2ccco2)o1 (centres undefined)	none (no result: S1P4 agonist, S1P3 antag, S1P4 antagonist)
O=C(CSc1ncnc2c1cnn2-c1ccccc1)NC1CCCCC1	none (no result: S1P4 agonist, S1P3 antag, S1P4 antagonist)
Cc1cccc(OCC(O)CN2CCN(Cc3ccnc(N4CCCC4)n3)CC2)c1 (centres undefined)	none (no result: S1P4 agonist, S1P3 antag, S1P4 antagonist)
O=c1cc2c(nn1Cc1c(Cl)cccc1Cl)-c1ccccc1CC2	EP2 modulator 78.0 (no result: S1P3 antag) | EP2 cAMP induct active
Cn1c(=O)c2c(nc(CN3CCN(c4ccccc4)CC3)n2Cc2ccccc2Cl)n(C)c1=O	none | EP2 cAMP induct inactive
O=C(CSc1nc2ccccc2o1)Nc1ccccc1N1CCCCCC1	EP2 modulator 70.8 | EP2 cAMP induct active
COc1ccc(S(=O)(=O)Nc2ccccc2C(=O)NCc2ccco2)cc1C	none (no result: S1P4 agonist, S1P3 antag, S1P4 antagonist)
CCC(CN1CCOCC1)NC(=O)Cc1sc(C)nc1-c1ccc(C)c(C)c1 (centres undefined)	none (no result: S1P4 agonist, S1P3 antag, S1P4 antagonist)
CC1NC(=O)NC1CCCCCC(=O)Nc1ccc(F)cc1 (centres undefined)	none
COc1cccc(NC(=O)c2sc(NC(=O)/C=C/c3ccccc3)nc2C)c1	none (no result: S1P4 agonist, S1P3 antag, S1P4 antagonist)
Cc1cc(NCc2ccccn2)nc2ccccc12	none (no result: S1P3 antag)
Clc1ccc(-c2nn3c(-c4ccccc4)nnc3s2)cc1	EP2 modulator 72.8 | EP2 cAMP induct active
COCCNC(=S)N(Cc1cc2cc(OC)ccc2[nH]c1=O)CC1CCCO1 (centres undefined)	none (no result: S1P4 agonist, S1P3 antag, S1P4 antagonist)
COc1ccc2[nH]cc(C(=O)N3CCCC3)c(=O)c2c1	none (no result: S1P4 agonist, S1P3 antag, S1P4 antagonist)
CC1CCN(C(=O)c2ccc(F)cc2)CC1	none (no result: S1P4 agonist, S1P3 antag, S1P4 antagonist)
Brc1cccc(-c2nnc(SCc3ccon3)n2-c2ccccc2)c1	none | EP2 cAMP induct inactive
N/C(CSc1nc(-c2ccccc2)c(-c2ccccc2)o1)=N\O	EP2 modulator 66.8 | EP2 cAMP induct active
N#Cc1c(-c2c(Cl)cccc2Cl)noc1/C=C/Nc1ccc(C(=O)O)cc1	EP2 modulator 68.5 | EP2 cAMP induct active
CCOP(=O)(OCC)c1nc(-c2cccc3ccccc23)oc1NCc1ccc(OC)cc1	EP2 modulator 71.1 | EP2 cAMP induct inactive
CCCOc1cccc(-c2nc3cc(Cl)ccc3c(=O)o2)c1	none (no result: S1P4 agonist, S1P3 antag, S1P4 antagonist)
C[C@H](CCC(=O)O)[C@@H]1CC[C@@H]2[C@H]3CC[C@@H]4C[C@H](O)CC[C@@]4(C)[C@@H]3CC[C@]21C	none (no result: S1P4 agonist, S1P3 antag, S1P4 antagonist) | EP2 cAMP induct inactive
CCOP(=O)(OCC)c1nc(/C=C/c2ccccc2)oc1NCc1ccccc1	none (no result: S1P3 antag) | EP2 cAMP induct inactive
COc1ccccc1C1(NC(=O)Cc2nc3nc(C)cc(C)n3n2)CCCC1	none (no result: S1P4 agonist, S1P3 antag, S1P4 antagonist)
Cc1c(F)cccc1NC(=O)CCCCCC1NC(=O)NC1C (centres undefined)	EP2 modulator 76.6 | EP2 cAMP induct inactive
COCC(=O)N(C)c1nnc(-c2cnc(C)cn2)s1	EP2 modulator 71.0 | EP2 cAMP induct inactive
O=C1CCCc2ccccc2N1Cc1cccc(Cl)c1	EP2 modulator 72.1 (no result: S1P3 antag) | EP2 cAMP induct inactive
COc1ccc(-c2c(C(C)=O)c(C)nc3sc4c(c23)NC(c2ccccc2)NC4=O)cc1 (centres undefined)	EP2 modulator 70.2 (no result: S1P3 antag) | EP2 cAMP induct inactive
COc1ccc(N(C(=O)c2ccco2)C(C(=O)NC2CCCC2)c2ccc(N(C)C)cc2)cc1 (centres undefined)	none
COc1nc(OC)nc(Oc2ccc(Cl)cc2[N+](=O)[O-])n1	none
C=CCOc1ccc(C(=O)N2C3CCC2CC(O)(c2cccnc2OC)C3)cc1 (centres undefined)	none (no result: PGE2 EP2 inh, S1P4 agonist, S1P3 antag, S1P4 antagonist)
COc1ccc(-c2nn3c(-c4ccccc4)nnc3s2)cc1	EP2 modulator 80.9 | EP2 cAMP induct active
Cc1ccc2nc(SCC(=O)NCc3ccco3)c(C#N)cc2c1	none
CCC(c1nnnn1CCc1ccccc1)N(Cc1cc2ccc(OC)cc2[nH]c1=O)C1CCCC1 (centres undefined)	none (no result: S1P4 agonist, S1P3 antag, S1P4 antagonist)
COc1ccccc1/C=C/C(=O)OCC(=O)Nc1ccccc1Sc1ccccc1	EP2 modulator 71.5 | EP2 cAMP induct active
COc1ccc(/C=C2/SC(=S)N(c3ccc(Br)cc3)C2=O)cc1	none (no result: S1P4 agonist, S1P3 antag, S1P4 antagonist)
OC(COc1ccccc1)Cn1c2ccccc2c2ccccc21 (centres undefined)	EP2 modulator 70.5 | EP2 cAMP induct active
CN(C)c1ccc(/C=C2\C(=O)Nc3ccccc32)cc1	none (no result: S1P4 agonist, S1P3 antag, S1P4 antagonist)
C#CCN1C(C)=C(C(=O)OC)C(c2cccc([N+](=O)[O-])c2)C(C(=O)OCC)=C1C (centres undefined)	none (no result: S1P4 agonist, S1P3 antag, S1P4 antagonist) | EP2 cAMP induct inactive
COc1cccc2cc(/C(=N/O)c3ccccc3)oc12	EP2 modulator 67.9 | EP2 cAMP induct active
COc1ccc(-n2c(-c3ccccc3)nnc2-c2ccc(Cl)cc2)cc1	EP2 modulator 69.1 (no result: S1P3 antag) | EP2 cAMP induct active
CC(C)n1cc(-c2ccc(Cl)cc2)cc(C#N)c1=O	EP2 modulator 68.4 (no result: S1P3 antag) | EP2 cAMP induct inactive
Fc1ccc(-c2cc(-c3ccccc3)nc(-n3cccn3)n2)cc1	none | EP2 cAMP induct active
Cn1c(Cn2c(=O)sc3ccccc32)nnc1SCC(=O)Nc1ccc(F)cc1	none
Cc1ccc(N=Cc2cc(Cc3ccccc3Cl)cc([N+](=O)[O-])c2O)c(O)c1	EP2 modulator 67.5 | EP2 cAMP induct inactive
CCc1ccc(OCc2nnc(SCC(=O)N3C(C)CCCC3C)n2C)cc1 (centres undefined)	none (no result: S1P4 agonist, S1P3 antag, S1P4 antagonist)
CCOc1ccc(NC(=O)CSc2nc(C)cc(C)c2C#N)cc1	none (no result: S1P4 agonist, S1P3 antag, S1P4 antagonist)
CC1CCN(c2ccccc2NC(=O)c2ccc(C#N)cc2F)CC1	none | EP2 cAMP induct active
CCCCC(CC)CN1CN(CC(CC)CCCC)CC(C)(N)C1 (centres undefined)	none (no result: S1P4 agonist, S1P3 antag, S1P4 antagonist) | EP2 cAMP induct inactive

Source: PubChem BioAssay (several laboratories)
